This passage reports binding signal results from PMC9911399, “Two distinct binding modes provide the RNA-binding protein RbFox with extraordinary sequence specificity”.

To fix the notation:
T1: RBFOX1 RRM RbFoxmut (Fox-RRM*) (Homo sapiens, UniProt Q9NWB1 109-208, R118D;E147R;N151S;E152T)
T1 sequence: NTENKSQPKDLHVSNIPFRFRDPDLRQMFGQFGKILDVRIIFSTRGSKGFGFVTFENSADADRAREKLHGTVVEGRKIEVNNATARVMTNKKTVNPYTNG

B1: CCAUUAU (DNA:RNA)
RNA: GGGAGACCGGAAUUCAGAUUGUCCCCAUUAUUUAAAUCCCGUCGUAGCCACCA
DNA 1: CAATCTGAATTCCGGTCTCCC
DNA 2: TGGTGGCTACGACGGGATT
B2: UUGGCUA (DNA:RNA)
RNA: GGGAGACCGGAAUUCAGAUUGUCCUUGGCUAUUAAAUCCCGUCGUAGCCACCA
DNA 1: CAATCTGAATTCCGGTCTCCC
DNA 2: TGGTGGCTACGACGGGATT
B3: GUGUGGC (DNA:RNA)
RNA: B2 RNA with U25G, G28U, C29G, U30G, A31C
DNA 1: CAATCTGAATTCCGGTCTCCC
DNA 2: TGGTGGCTACGACGGGATT
B4: UUGGCUC (DNA:RNA)
RNA: B2 RNA with A31C
DNA 1: CAATCTGAATTCCGGTCTCCC
DNA 2: TGGTGGCTACGACGGGATT
B5: UUGGCUG (DNA:RNA)
RNA: B2 RNA with A31G
DNA 1: CAATCTGAATTCCGGTCTCCC
DNA 2: TGGTGGCTACGACGGGATT
B6: GUGGCUG (DNA:RNA)
RNA: B2 RNA with U25G, A31G
DNA 1: CAATCTGAATTCCGGTCTCCC
DNA 2: TGGTGGCTACGACGGGATT
B7: GUGGCUC (DNA:RNA)
RNA: B2 RNA with U25G, A31C
DNA 1: CAATCTGAATTCCGGTCTCCC
DNA 2: TGGTGGCTACGACGGGATT
B8: GAACUCU (DNA:RNA)
RNA: B1 RNA with C25G, C26A, U28C, A30C
DNA 1: CAATCTGAATTCCGGTCTCCC
DNA 2: TGGTGGCTACGACGGGATT
B9: CGGUAAG (DNA:RNA)
RNA: B1 RNA with C26G, A27G, U29A, U31G
DNA 1: CAATCTGAATTCCGGTCTCCC
DNA 2: TGGTGGCTACGACGGGATT
B10: CCGGUCA (DNA:RNA)
RNA: B1 RNA with A27G, U28G, A30C, U31A
DNA 1: CAATCTGAATTCCGGTCTCCC
DNA 2: TGGTGGCTACGACGGGATT
B11: UGCGACA (DNA:RNA)
RNA: B2 RNA with U26G, G27C, C29A, U30C
DNA 1: CAATCTGAATTCCGGTCTCCC
DNA 2: TGGTGGCTACGACGGGATT
B12: CUGGCUG (DNA:RNA)
RNA: B2 RNA with U25C, A31G
DNA 1: CAATCTGAATTCCGGTCTCCC
DNA 2: TGGTGGCTACGACGGGATT
B13: UGGCUGU (DNA:RNA)
RNA: B1 RNA with C25U, C26G, A27G, U28C, A30G
DNA 1: CAATCTGAATTCCGGTCTCCC
DNA 2: TGGTGGCTACGACGGGATT
B14: CUGUGGC (DNA:RNA)
RNA: B1 RNA with C26U, A27G, U29G, A30G, U31C
DNA 1: CAATCTGAATTCCGGTCTCCC
DNA 2: TGGTGGCTACGACGGGATT
B15: UGGGCUC (DNA:RNA)
RNA: B2 RNA with U26G, A31C
DNA 1: CAATCTGAATTCCGGTCTCCC
DNA 2: TGGTGGCTACGACGGGATT
B16: UGGGGGC (DNA:RNA)
RNA: B2 RNA with U26G, C29G, U30G, A31C
DNA 1: CAATCTGAATTCCGGTCTCCC
DNA 2: TGGTGGCTACGACGGGATT
B17: UGGGCUG (DNA:RNA)
RNA: B2 RNA with U26G, A31G
DNA 1: CAATCTGAATTCCGGTCTCCC
DNA 2: TGGTGGCTACGACGGGATT
B18: GGUGCCG (DNA:RNA)
RNA: B2 RNA with U25G, U26G, G27U, U30C, A31G
DNA 1: CAATCTGAATTCCGGTCTCCC
DNA 2: TGGTGGCTACGACGGGATT
B19: CCCAUAA (DNA:RNA)
RNA: B1 RNA with A27C, U28A, U31A
DNA 1: CAATCTGAATTCCGGTCTCCC
DNA 2: TGGTGGCTACGACGGGATT
B20: CGUUUAU (DNA:RNA)
RNA: B1 RNA with C26G, A27U
DNA 1: CAATCTGAATTCCGGTCTCCC
DNA 2: TGGTGGCTACGACGGGATT
B21: GCAUGUG (DNA:RNA)
RNA: B1 RNA with C25G, U29G, A30U, U31G
DNA 1: CAATCTGAATTCCGGTCTCCC
DNA 2: TGGTGGCTACGACGGGATT
B22: GCACAUG (DNA:RNA)
RNA: B1 RNA with C25G, U28C, U29A, A30U, U31G
DNA 1: CAATCTGAATTCCGGTCTCCC
DNA 2: TGGTGGCTACGACGGGATT
B23: GCGCAUA (DNA:RNA)
RNA: B2 RNA with U25G, U26C, G28C, C29A
DNA 1: CAATCTGAATTCCGGTCTCCC
DNA 2: TGGTGGCTACGACGGGATT
B24: GCGCGCA (DNA:RNA)
RNA: B2 RNA with U25G, U26C, G28C, C29G, U30C
DNA 1: CAATCTGAATTCCGGTCTCCC
DNA 2: TGGTGGCTACGACGGGATT
B25: GCGCAUG (DNA:RNA)
RNA: B2 RNA with U25G, U26C, G28C, C29A, A31G
DNA 1: CAATCTGAATTCCGGTCTCCC
DNA 2: TGGTGGCTACGACGGGATT
B26: GCAGAUG (DNA:RNA)
RNA: B1 RNA with C25G, U28G, U29A, A30U, U31G
DNA 1: CAATCTGAATTCCGGTCTCCC
DNA 2: TGGTGGCTACGACGGGATT
B27: GCAUAUG (DNA:RNA)
RNA: B1 RNA with C25G, U29A, A30U, U31G
DNA 1: CAATCTGAATTCCGGTCTCCC
DNA 2: TGGTGGCTACGACGGGATT
B28: GCAUGUC (DNA:RNA)
RNA: B1 RNA with C25G, U29G, A30U, U31C
DNA 1: CAATCTGAATTCCGGTCTCCC
DNA 2: TGGTGGCTACGACGGGATT
B29: GUCCGUC (DNA:RNA)
RNA: B2 RNA with U25G, G27C, G28C, C29G, A31C
DNA 1: CAATCTGAATTCCGGTCTCCC
DNA 2: TGGTGGCTACGACGGGATT
B30: GGCUGGU (DNA:RNA)
RNA: B1 RNA with C25G, C26G, A27C, U29G, A30G
DNA 1: CAATCTGAATTCCGGTCTCCC
DNA 2: TGGTGGCTACGACGGGATT
B31: GAAGAAG (DNA:RNA)
RNA: B1 RNA with C25G, C26A, U28G, U29A, U31G
DNA 1: CAATCTGAATTCCGGTCTCCC
DNA 2: TGGTGGCTACGACGGGATT

Residue numbers refer to the chain shown, from its start. In all, about 16,000 sequences were measured (“ka relative to ugcaugu”: median about 0.096, highest 2% from about 0.35 on). The entries come from a sample that favours the highest values as a whole.

This assay has as its target T1, RBFOX1 RRM RbFoxmut (Fox-RRM*). As to the kind of experiment: EMSA; HiTS-Eq, 1 nM pool, 10 min; buffer printed only for the single-RNA assays: 10 mM Tris pH 7.5, 150 mM NaCl, 3.4 mM EDTA, 0.001% NP-40, 30 C. The settings on record: tags: His6 N-terminal (pET28a); label: 5' 32P. Put shortly: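 Purified RbFox RRM, wild type or mutant, was incubated for 10 min in 50 µL with 1 nM of a 5′-radiolabelled RNA pool carrying 7 randomized nucleotides, whose flanks were annealed to DNA oligonucleotides, over a series of increasing protein concentrations. Unbound RNA was resolved on 8% native PAGE, cut out, reverse-transcribed, barcoded by PCR and sequenced on an Illumina HiSeq 2500. Relative association constants were derived from changes in read counts for each RNA species versus the control reaction and normalised to the cognate motif.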
For the molecule B1, the binding signal was 0.131 KA relative to UGCAUGU.
The result for B2 reads 0.168 KA relative to UGCAUGU.
For the molecule B3, the binding signal was 0.132 KA relative to UGCAUGU.
With B4, the binding signal is 0.134 KA relative to UGCAUGU.
Consider B5, for which the binding signal was 0.435 KA relative to UGCAUGU.
In the case of B6, the binding signal is 0.549 KA relative to UGCAUGU.
Turning to B7, the binding signal was 0.125 KA relative to UGCAUGU.
On to B8, for which the binding signal was 0.053 KA relative to UGCAUGU.
For the molecule B9, the binding signal was 0.0872 KA relative to UGCAUGU.
B10: the binding signal was 0.0703 KA relative to UGCAUGU.
Take B11: the binding signal is 0.0626 KA relative to UGCAUGU.
As for B12, the figure is 0.431 KA relative to UGCAUGU; as for B13, 0.299 KA relative to UGCAUGU; as for B14, 0.102 KA relative to UGCAUGU.
Turning to B15, the binding signal was 0.115 KA relative to UGCAUGU.
As to B16, the binding signal was 0.0983 KA relative to UGCAUGU.
Consider B17, for which the binding signal is 0.462 KA relative to UGCAUGU.
Turning to B18, the binding signal was 0.128 KA relative to UGCAUGU.
The result for B19 reads 0.0954 KA relative to UGCAUGU; that for B20, 0.147 KA relative to UGCAUGU; that for B21, 0.954 KA relative to UGCAUGU.
With B22, the binding signal was 0.128 KA relative to UGCAUGU.
In the case of B23, the binding signal was 0.152 KA relative to UGCAUGU.
The result for B24 reads 0.13 KA relative to UGCAUGU; that for B25, 1.33 KA relative to UGCAUGU; that for B26, 0.142 KA relative to UGCAUGU.
The result for B27 reads 0.197 KA relative to UGCAUGU; that for B28, 0.492 KA relative to UGCAUGU.
Take B29: the binding signal is 0.0864 KA relative to UGCAUGU.
As for B30, the figure is 0.14 KA relative to UGCAUGU; as for B31, 0.0975 KA relative to UGCAUGU.
